Laboratory results taken from PubChem BioAssay (EPA / NIEHS).
Active and inactive are the calls of the source. The calls were made as follows: active = hit-call score of the fitted dose curve at least 0.9, where 1 is the maximum; inactive = score below 0.9.

Assay: ATG_M_06_CIS: Attagene CIS-FACTORIAL HepG2 Assay for M06 Transcription Factor (Internal Marker) (AID 2282950)
Conditions: HepG2 Attagene CIS-FACTORIAL M06 internal marker reporter; actives raise or lower the signal
Protocol: ATG_CIS is a cell-based, multiplexed-readout assay that uses HepG2, a human liver cell line, with measurements taken at 24 hours after chemical dosing in a 24-well plate.ATG_M_06_CIS is one of 52 assay component(s) measured or calculated from the ATG_CIS assay. It is designed to make measurements of mRNA induction, a form of inducible reporter, as detected with fluorescence intensity signals by Reverse transcription polymerase chain reaction (RT-PCR) and Capillary electrophoresis technology.Data from the assay component ATG_M_06_CIS was analyzed into 1 assay endpoint. This assay endpoint, ATG_M_06_CIS, was analyzed with bidirectional fitting relative to DMSO as the negative control and baseline of activity. Using a type of inducible reporter, measures of mRNA for gain or loss-of-signal activity can be used to understand the background control at the transcription factor-level as they relate to the gene . Furthermore, this assay endpoint can be referred to as a secondary readout, because this assay has produced multiple assay endpoints where this one serves a background control function. To generalize the intended target to other relatable targets, this assay endpoint is annotated to the background measurement intended target family, where the subfamily is internal marker.
Human liver HepG2 cells are transiently transfected with multiple reporter transcription units (MRTUs) in 6-well plates using FuGene 6 reagent (Roche; 3 ml FuGene/1 mg DNA). The MRTU constructs are regulated by a cis-regulating element (promoter). […] A major difference between the CIS and TRANS system is that in CIS activities of endogenous TFs are measured, whereas the TRANS assay evaluates changes in activities of exogenous, chimeric NR-Gal4 proteins. […] At the end of 24 hour incubation, total RNA was isolated using TriZol reagent (Invitrogen). The isolated RNA is then reverse-transcribed using oligo(dT) primer and Mo-MLV reverse transcriptase (Invitrogen) with DNAse I (Ambion) treatment for 30 min. The one-tenth of the produced cDNA was amplified by PCR using Taq DNA polymerase (Invitrogen) and two reporter sequence-specific primers. The PCR products were fluorescently labeled by primer extension with 6-arboxyfluorescein (6-FAM) 5'-labeled reporter sequence-specific primer (2 min at 95 C, 20 s at 68 C and 10 min at 72 C) and these products were digested with 5U of HpaI (New England Biolabs) for 2h at 37 C. The fragments were purified using Qiaquick PCR columns (Qiagen), analyzed on an ABI 3130xL genetic analyzer (Applied Biosystems) with peak positions identified by using a set of X-rhodamine (ROX)-labeled MapMarker1000 molecular weight standards (BioVentures). The raw capillary electrophoresis data was processed using Attagraph software (Attagene).
In the case of `C1CNCCN1`, the outcome is reported as “inactive”.
For `O=C(O)CCC(=O)O`, the outcome was “inactive”.
For `CCCCCCCCCCCCCC(=O)OC(C)C`, the outcome was “inactive”.
With `C/C=C/C=C/CCCCCCCO` the outcome was “inactive”.
In the case of `CC(=O)OC1CCCCC1C(C)(C)C` (stereo not given), the outcome is reported as “inactive”.
For `CC(C=O)c1ccccc1` (stereo not given), the outcome was “inactive”.
In the case of `C=CC(=O)O[C@H]1C[C@@H]2CC[C@@]1(C)C2(C)C`, the outcome is reported as “inactive”.
For `CC(C)c1cc(C(C)C)cc(C(C)C)c1`, the outcome was “inactive”.
In the case of `Cn1cccc1`, the outcome is reported as “inactive”.
For `CN1CCN(C)CC1`, the outcome was “inactive”.
With `C=C1C[C@H]2[C@@H]3C=C(C)C4=CC(=O)CC[C@]4(C)[C@H]3CC[C@]2(C)[C@@]1(OC(C)=O)C(C)=O` the outcome was “inactive”.
For `CC=C(C)C=CC=C(C)C`, the outcome was “inactive”.
In the case of `CC1(C)CCC[C@]2(C)[C@H]3CC(=O)O[C@]3(C)CC[C@@H]12`, the outcome is reported as “inactive”.
For `CCOB(OCC)OCC`, the outcome was “inactive”.
In the case of `CC(=O)c1ccc(S(=O)(=O)NC(=O)NC2CCCCC2)cc1`, the outcome is reported as “inactive”.
For `COC(OC)(C(=O)c1ccccc1)c1ccccc1`, the outcome was “inactive”.
In the case of `CC(C)[N+](C)(CCOC(=O)C1c2ccccc2Oc2ccccc21)C(C)C`, the outcome is reported as “inactive”.
With `CC(C)(C)N` the outcome was “inactive”.
For `Cc1ccc([N+](=O)[O-])cc1N`, the outcome was “inactive”.
In the case of `CCCCCCC=O`, the outcome is reported as “inactive”.
In the case of `O=C(O)/C=C/c1ccccc1`, the outcome is reported as “inactive”.
In the case of `CCCC(CC)c1ccccc1` (stereo not given), the outcome is reported as “inactive”.
In the case of `CC1CCC(=O)C1=O` (stereo not given), the outcome is reported as “inactive”.
For `CCC(C)(O)CCCC(C)C` (stereo not given), the outcome was “inactive”.
For `OCCCc1ccccc1`, the outcome was “inactive”.
With `Cc1c[nH]c(=O)[nH]c1=O` the outcome was “inactive”.
With `CCC(=O)C1CC(C(C)C)CC=C1C` (stereo not given) the outcome was “inactive”.
With `COc1nccnc1CC(C)C` the outcome was “inactive”.
With `CC(CC(C)C)=NO` the outcome was “inactive”.
In the case of `COC(=O)CC(C)CCC=C(C)C` (stereo not given), the outcome is reported as “inactive”.
For `CC1(C)C(=O)N(CO)C(=O)N1CO`, the outcome was “inactive”.
With `Nc1ccc(C(=O)O)cc1` the outcome was “inactive”.
In the case of `CC(C)c1ccc(O)c(C(C)C)c1`, the outcome is reported as “inactive”.
For `CCOC(=O)/C=C\C(=O)OCC`, the outcome was “inactive”.
With `Nc1cccc(N)n1` the outcome was “inactive”.
For `Nc1ccc(O)c([N+](=O)[O-])c1`, the outcome was “inactive”.
In the case of `CCCCC(=O)O`, the outcome is reported as “inactive”.
In the case of `CCCCCC(=O)OCC`, the outcome is reported as “inactive”.
With `CCCCC(C=O)CC` (stereo not given) the outcome was “inactive”.
For `Cc1noc(NS(=O)(=O)c2ccc(N)cc2)c1C`, the outcome was “inactive”.
